The source made the active and inactive calls. The calls were made as follows: active = hit-call score of the fitted dose curve at least 0.9, where 1 is the maximum; inconclusive = response in the unintended direction; inactive = score below 0.9.
The compounds below were run against guinea pig Sigma Receptor, Non-selective Binding, SIGMAR1 (gene 100135589) (UniProt Q60492) (assay: NVS_OR_gSIGMA_NonSelective: NovaScreen (NVS) Nuclear Receptor Binding Assay for guinea pig Sigma Receptor, Non-selective Binding (AID 2283367)).
guinea pig Sigma Receptor, Non-selective Binding, SIGMAR1 (gene 100135589), sequence (Q60492 whole entry, looked up): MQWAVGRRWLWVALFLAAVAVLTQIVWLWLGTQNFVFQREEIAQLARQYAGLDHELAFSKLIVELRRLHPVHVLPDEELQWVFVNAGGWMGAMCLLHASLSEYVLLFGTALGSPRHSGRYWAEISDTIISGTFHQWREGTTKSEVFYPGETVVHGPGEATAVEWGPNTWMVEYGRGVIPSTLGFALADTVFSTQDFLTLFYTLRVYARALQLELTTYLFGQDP
Summary of the method: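 Radioligand displacement on guinea pig brain membranes, read by filter-based scintillation counting 1 h after dosing. Loss of signal versus DMSO; initial duplicate single-point screen at 25 uM, actives followed in concentration series.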

SMILES | AC50 | outcome
CC(C)CC(C)(O)C#CC(C)(O)CC(C)C (stereo not given) | 15 µM (active) | 
CC[C@H]1CC[C@H](NCc2cc3c(cc2OC)[C@H]2C[C@H]2C(=O)N3C)[C@H](c2ccccc2)N1 | 10.9 µM (active) | 
CC(C)CCCCCCCOC(=O)CCCCC(=O)OCCCCCCCC(C)C |  | inactive
O=C(O)CCN(C1(C(=O)NO)CCCC1)S(=O)(=O)c1ccc(Oc2ccc(F)cc2)cc1 |  | inactive
O=C(O)CC(O)C(=O)O (stereo not given) | 14.8 µM (active) | 
Cc1ccc(C)c(O)c1 | 8.63 µM (active) | 
O=c1[nH]c2ccc(S(=O)CCN3CCC(Cc4ccc(F)cc4)CC3)cc2o1 (stereo not given) | 0.339 µM (active) | 
CCN(C(=O)c1cc(C)cc(OC[C@H](C)Nc2ccncc2)c1)C(C)C | 6.22 µM (active) | 
CCOC(=O)COc1ccc2c(c1)CC(NCC(O)c1cccc(Cl)c1)CC2 (stereo not given) |  | inactive
CCCN(C1CCN(C(=O)C2CCNCC2)CC1)[C@@H]1CCc2ccc(OC)cc2C1 | 7.69 µM (active) | 
